Test results reported in the supplement of paper PMC8877412.
Structures can show the parent of a compound that is named as a salt. ± gives the uncertainty stated by the source.

These molecules were tested on NCC-PMP1-C1 (assay: cell viability relative to DMSO control; higher = less growth inhibition). Conditions: 10 µM; 72 h.
Protocol: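 NCC-PMP1-C1 pseudomyxoma peritonei cells were seeded in 384-well plates coated with Matrigel and MEF (1e4 cells). Viability was read after 72 h by CCK-8 and expressed as % of the DMSO control, mean ± SD of duplicates.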

| SMILES | cell viability |
| --- | --- |
| CC[C@@]1(O)C(=O)OCc2c1cc1n(c2=O)Cc2cc3c(CN(C)C)c(O)ccc3nc2-1 [Topotecan HCl] | 55.8 ± 2.9% |
| CCCCNC(=O)NS(=O)(=O)c1ccc(C)cc1 [Tolbutamide] | 96.4 ± 6.1% |
| CO[C@H]1C[C@@H]2CC[C@@H](C)[C@@](O)(O2)C(=O)C(=O)N2CCCC[C@H]2C(=O)O[C@H]([C@H](C)C[C@@H]2CC[C@@H](OCCO)[C@H](OC)C2)CC(=O)[C@H](C)/C=C(\C)[C@@H](O)[C@@H](OC)C(=O)[C@H](C)C[C@H](C)/C=C/C=C/C=C/1C [Everolimus (RAD001)] | 83.3 ± 7.4% |
| CCS(=O)(=O)N1CCN(c2ccc(Nc3ncc(C(N)=O)c(NC4CC4)n3)cc2)CC1 | 71.8 ± 3.5% |
| COc1cc2c(cc1O)CC[C@@H]1[C@@H]2CC[C@]2(C)[C@@H](O)CC[C@@H]12 [2-Methoxyestradiol (2-MeOE2)] | 98 ± 4% |
| CCCCC1C(=O)N(c2ccccc2)N(c2ccccc2)C1=O [Phenylbutazone] | 119 ± 5.4% |
| Nc1nc(Cl)nc2c1ncn2[C@H]1C[C@H](O)[C@@H](CO)O1 [Cladribine] | 97.8 ± 1.1% |
| C[C@]1(O)C[C@@H](c2nc(-c3ccc4ccc(-c5ccccc5)nc4c3)c3c(N)nccn32)C1 [Linsitinib (OSI-906)] | 58.9 ± 2.1% |
| CC[C@H](Nc1ncnc2[nH]cnc12)c1nc2cccc(F)c2c(=O)n1-c1ccccc1 [CAL-101 (Idelalisib, GS-1101)] | 73.5 ± 9.8% |
| C[C@@H](CN1CC(=O)NC(=O)C1)N1CC(=O)NC(=O)C1 [Dexrazoxane] | 94.8 ± 15% |
| CC(C)(C#N)c1cc(Cn2cncn2)cc(C(C)(C)C#N)c1 [Anastrozole] | 110 ± 6.5% |
| CCCCNc1ncc(-c2ccc(CN3CCOCC3)cn2)c(NC2CCC(O)CC2)n1 (stereo unspecified) | 43.4 ± 2% |
| COc1cc(Nc2ncc(F)c(Nc3ccc4c(n3)N(COP(=O)(O)O)C(=O)C(C)(C)O4)n2)cc(OC)c1OC [Fostamatinib (R788)] | 4.92 ± 3.4% |
| C[C@@]12C[C@@]3(O)O[C@@H](O1)[C@]1(COC(=O)c4ccccc4)[C@H]3C[C@@]12O[C@@H]1O[C@H](CO)[C@@H](O)[C@H](O)[C@H]1O [Paeoniflorin] | 78.6 ± 9% |
| Nc1ncn([C@@H]2O[C@H](CO)[C@@H](O)[C@H]2O)c(=O)n1 [Azacitidine] | 83.3 ± 6.9% |
| CCN1CCN(Cc2ccc(Nc3ncc(F)c(-c4cc(F)c5nc(C)n(C(C)C)c5c4)n3)nc2)CC1 [Abemaciclib mesylate] | 77.7 ± 1.2% |
| C[C@]12CC[C@@H]3c4ccc(O)cc4C[C@@H](CCCCCCCCC[S+]([O-])CCCC(F)(F)C(F)(F)F)[C@H]3[C@@H]1CC[C@@H]2O (stereo partly specified) [Fulvestrant] | -7.846 ± 0.067% |
| CC(=O)Oc1ccccc1C(=O)O [Aspirin] | 110 ± 4.8% |

| SMILES | cell viability |
| --- | --- |
| O=C(Nc1nc2cccc(-c3ccc(CN4CCS(=O)(=O)CC4)cc3)n2n1)C1CC1 [Filgotinib (GLPG0634)] | 93.7 ± 8.6% |
| O=S(=O)(O)CCS [Mesna] | -9.24% |
| Cc1ccc(NC(=O)c2ccc(CN3CC[C@H](N(C)C)C3)c(C(F)(F)F)c2)cc1Nc1nccc(-c2cncnc2)n1 [Bafetinib (INNO-406)] | 72.1 ± 3.7% |
| COc1cc(OC)cc(N(CCNC(C)C)c2ccc3ncc(-c4cnn(C)c4)nc3c2)c1 [Erdafitinib] | 59.1 ± 2.4% |
| COc1ccc2[nH]c([S@@+]([O-])Cc3ncc(C)c(OC)c3C)nc2c1 [Esomeprazole Sodium] | 108 ± 1.5% |
| Fc1ccc(C(c2ccc(F)cc2)N2CCN(C/C=C/c3ccccc3)CC2)cc1 [Flunarizine 2HCl] | 99.6 ± 22% |
| COc1cc2ncnc(Nc3ccc(F)c(Cl)c3)c2cc1NC(=O)/C=C/CN1CCCCC1 | 68.1 ± 1.6% |
| C#Cc1cccc(Nc2ncnc3cc(OCCOC)c(OCCOC)cc23)c1 [Erlotinib HCl (OSI-744)] | 74.6 ± 2.7% |
| Nc1ccn([C@@H]2O[C@H](CO)[C@@H](O)C2(F)F)c(=O)n1 [Gemcitabine] | 68.1 ± 11% |
| Nc1ccn([C@@H]2O[C@H](CO)[C@@H](O)C2(F)F)c(=O)n1 [Gemcitabine HCl] | 67.5 ± 15% |
| C=C1C[C@@H]2CC[C@@]34C[C@H]5O[C@H]6[C@@H](O3)[C@H]3O[C@H](CC[C@@H]3O[C@H]6[C@H]5O4)CC(=O)C[C@@H]3[C@@H](OC)[C@@H](C[C@H](O)CN)O[C@H]3C[C@H]3O[C@@H](CC[C@@H]1O2)C[C@@H](C)C3=C [Eribulin] | 53.95 ± 0.3% |
| Cc1nc(Nc2ncc(C(=O)Nc3c(C)cccc3Cl)s2)cc(N2CCN(CCO)CC2)n1 [Dasatinib] | 26.3 ± 4.4% |
| Cc1ccc(S(=O)(=O)Nc2nc3ccccc3nc2Nc2ccc3nsnc3c2)cc1 [XL147 analog] | 96.2 ± 9% |
| O=C(O)CCCN1CCC(O[C@@H](c2ccc(Cl)cc2)c2ccccn2)CC1 [Bepotastine Besilate] | 2.73 ± 16% |
| COc1cc2/c(=N/c3ccc(Br)cc3F)nc[nH]c2cc1OCC1CCN(C)CC1 [Vandetanib (ZD6474)] | 54.7 ± 4.9% |
| N=C(N)NC(=N)N1CCOCC1 [Moroxydine HCl] | 104 ± 11% |
| O=[n+]1c(CBr)c(CBr)n([O-])c2ccccc21 [Conoidin A] | 112 ± 22% |
| CC1(COc2ccc3c(c2)ncn3-c2ccc3cccc(N4CCC(N)CC4)c3n2)COC1 | 70 ± 8.6% |
